Screening results (PubChem BioAssay)
The list is not random: actives were taken first. Their share in the collection is about 7.7%.
FBPA Giardia inh: inhibitors of Giardia lamblia fructose-1,6-bisphosphate aldolase | Potency, µM (top dose mostly 59.6 µM), for the others: top-dose activity, negative = inhibition, most hits filed as inhibitors | A8B2U2 | AID 2451 | purified Giardia FBPA | actives 0.71% (n = 290,000); also: potency is read from the fitted curve at half-maximal effect; nearly all actives have a fitted effect of over 55% in size
Target sequence (A8B2U2 whole entry, looked up): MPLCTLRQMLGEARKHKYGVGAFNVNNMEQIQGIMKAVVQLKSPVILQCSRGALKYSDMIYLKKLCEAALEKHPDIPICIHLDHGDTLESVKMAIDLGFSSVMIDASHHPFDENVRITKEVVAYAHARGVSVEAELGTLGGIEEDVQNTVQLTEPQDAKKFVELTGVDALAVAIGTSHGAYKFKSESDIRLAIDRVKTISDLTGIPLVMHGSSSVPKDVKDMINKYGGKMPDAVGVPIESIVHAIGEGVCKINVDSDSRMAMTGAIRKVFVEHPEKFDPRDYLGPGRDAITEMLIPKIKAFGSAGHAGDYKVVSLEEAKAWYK
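Giardia FBPA (40 nM reagent) was preincubated 10 min at RT with compound (up to 57.5 uM final), then substrate plus GAPDH/TPI/NAD/arsenate coupling system with diaphorase/resazurin was added; resorufin fluorescence (525/598 nm) was read after 20 min.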
RE007 growth inh: less growth of the S. pombe RE007 Vpr strain. S. pombe RE007 Vpr strain, BacTiter-Glo ATP luminescence, 24 h. Potency, µM (series often up to 92.2 µM), for inactives: at the highest dose activity change, negative = less growth, most hits filed as inhibitors. actives 0.21% (n = 360,000); active = well fitted falling curve with a large enough effect; inconclusive = small, poorly fitted or top-dose-only effect; inactive = no such curve, though single readings can be large or run the other way; also: potency is read from the fitted curve at half-maximal effect; nearly all actives have a fitted effect of over 50% in size
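Fission yeast RE007 carrying one integrated HIV-1 vpr copy, seeded at OD 0.01 in PMG+AL medium with 23 nL pinned compound. Grown 24 h at 30 degrees; viability read by BacTiter-Glo luminescence after 5 min.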
FMDV inh: foot and mouth disease virus antiviral activity; FMDV antiviral cell-based qHTS; Potency, µM (highest dose often 57.9 µM), for inactives: top-dose activity change, negative = inhibition, usual class: inhibitors; actives 1.2% (n = 410,000); calls by dose curve; tested in HEK293T cells; also: read-out not given here; potency is read from the fitted curve at half-maximal effect; nearly all actives have a fitted effect of over 45% in size
Tb PYK inh: blocks Trypanosoma brucei pyruvate kinase. Q57TT1. actives 0.12% (n = 410,000). TbPYK enzyme, Kinase-Glo Plus ATP luminescence, 45 min. Potency, µM (series often up to 76.8 µM), for inactives: top-dose activity, negative = inhibition, most hits filed as inhibitors; also: potency is read from the fitted curve at half-maximal effect; nearly all actives have a fitted effect of over 50% in size
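T. brucei PYK with substrate was exposed to pin-transferred compounds across a concentration series, then started with 130 uM ADP (final). After 45 min at room temperature, Kinase-Glo Plus luminescence was read, normalized and curve-fitted.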
HCMV inh: human cytomegalovirus inhibition; actives 4.5% (n = 410,000); activity change, negative = inhibition, % at 57.5 µM; HFF cells, HCMV-luciferase reporter, 72 h; hits give low values; in the data active = activity change below about -60%; inconclusive = no clear call, values can overlap the other calls; inactive = above about -39%
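Two-dose cell screen: HFF monolayers treated with compounds and infected with luciferase-expressing HCMV at 1 PFU/cell, 72 h at 37C, then lysed for luciferase measurement.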
Sm TGR block: inhibitors of Schistosoma mansoni thioredoxin glutathione reductase; Q962Y6; purified TGR, DTNB reduction, TNB absorbance 405 nm; Potency, µM (doses to about 114 µM), for inactives: at the highest dose activity change, negative = inhibition, hits mostly inhibitors; actives 3% (n = 360,000); AID 485364; also: potency is read from the fitted curve at half-maximal effect; nearly all actives have a fitted effect of over 60% in size
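First, TGR (20 nM dispensed) and NADPH were mixed with compound. Second, a 15 min room-temperature incubation followed. Third, further NADPH and then DTNB were added to start the reaction. Finally, TNB absorbance was monitored kinetically.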
* hit, by the source's call; [ ] = remark or other dose. Unless noted, calls follow the shape of the dose curve; as a rule, active = well fitted curve in the direction sought with a large enough effect; inconclusive = small, poorly fitted or top-dose-only effect, or another doubt; inactive = no such curve, though single readings can be large; an effect the other way counts as inactive or inconclusive. % is scaled to controls: 0 for no effect and ±100 for the full control effect.

How did O=C(c1ccc(Cl)cc1)C(CN1CCCCC1)c1ccccc1 (centres undefined) do in these assays?
FBPA Giardia inh: -4.1%; RE007 growth inh: inconclusive; FMDV inh: 14.1µM*; Tb PYK inh: -9.3%; HCMV inh: -101.0*; Sm TGR block: 6.31µM*

How did CCN(CC)CCNc1ncnc2c1[nH]c1ccc(OC)cc12 do in these assays?
FBPA Giardia inh: 6.2%; Sm TGR block: 4.2%

What do the screens show for `Cc1ccc2c(c1)C(=O)C(=O)N2Cc1ccc(OCCC(C)C)cc1`?
FMDV inh: -18.6%; Tb PYK inh: -1.7%; HCMV inh: -94.6*; Sm TGR block: 0.4%

What do the screens show for `O=C(C#Cc1ccccc1)Nc1ccc(F)cc1`?
FBPA Giardia inh: -5.2%; RE007 growth inh: -14.1%; FMDV inh: 11.3%; Tb PYK inh: 2.1%; HCMV inh: -102.2*; Sm TGR block: -19.2%

Results for O=C(CSc1nnc(CNC(=O)c2c(F)cccc2F)o1)NCc1ccc(F)cc1 ?
RE007 growth inh: -1.5%; FMDV inh: -14.9%; Tb PYK inh: 2.4%; HCMV inh: 16.4; Sm TGR block: 28.2µM*

What do the screens show for `CN(Cc1cccnc1)C(=O)c1cc(COc2ccc3c(c2)CCCC3)on1`?
FBPA Giardia inh: -4.2%; RE007 growth inh: -15.1%; FMDV inh: -14.9%; Tb PYK inh: -2.8%; HCMV inh: -65.1*; Sm TGR block: -22.8%

What do the screens show for `COc1ccc(NC(=S)NC(=O)CC(C)C)c(OC)c1`?
FBPA Giardia inh: -0.1%; RE007 growth inh: -12.8%; FMDV inh: 54.4%; Tb PYK inh: -9.5%; HCMV inh: -24.6; Sm TGR block: 39.8µM*

Results for Cc1ccc(S(=O)(=O)c2ccc(C)cc2)cc1 ?
FBPA Giardia inh: -7.6%; RE007 growth inh: -12.4%; FMDV inh: 11.7%; Tb PYK inh: 1.6%; HCMV inh: 14.7; Sm TGR block: 3.0%

What do the screens show for `O=C(COC(=O)CCc1ccc(S(=O)(=O)N2CCCCC2)cc1)Nc1cccc2ccccc12`?
FBPA Giardia inh: 0.4%; RE007 growth inh: 1.2%; FMDV inh: -18.9%; Tb PYK inh: 3.1%; HCMV inh: -106.3*; Sm TGR block: 7.7%

How did O=C(Nc1ccc(N2CCN(C(=O)c3ccc(Cl)cc3)CC2)cc1)c1ccc2c(c1)OCCO2 do in these assays?
FBPA Giardia inh: -1.2%; RE007 growth inh: 3.1%; FMDV inh: 11.2µM*; Tb PYK inh: 3.9%; HCMV inh: -92.0*; Sm TGR block: 0.0%

Results for NS(=O)(=O)c1ccc(CNC(=O)/C=C/c2ccco2)cc1 ?
FBPA Giardia inh: -6.4%; RE007 growth inh: 14.5%; FMDV inh: 4.4%; Tb PYK inh: inconclusive; HCMV inh: 0.0; Sm TGR block: 1.58µM*

What do the screens show for `CN1OC[C@@H]2CN(C(=S)Nc3cc(C(F)(F)F)cc(C(F)(F)F)c3)[C@H](c3ccccc3Br)C[C@@H]21`?
HCMV inh: 3.3

How did Cc1ccc(NC(=O)C(Cc2ccccc2)N2Cc3ccccc3C2=O)cc1Cl (centres undefined) do in these assays?
FMDV inh: -3.1%; Tb PYK inh: -10.5%; HCMV inh: -32.3; Sm TGR block: 2.6%

How did COCCn1c(=O)c(-c2cccs2)nc2cnc(N3CCOCC3)nc21 do in these assays?
FBPA Giardia inh: 4.7%; FMDV inh: -23.3%

How did O=C(NCc1cccnc1)c1ccc(COc2ccccc2Br)cc1 do in these assays?
FBPA Giardia inh: -0.5%; RE007 growth inh: 10.8%; FMDV inh: inconclusive; Tb PYK inh: 1.7%; HCMV inh: -76.5*; Sm TGR block: 2.2%

How did COc1ccc(NC(=O)c2[nH]c(C)c(C(C)=O)c2C)cc1S(=O)(=O)N1CCOCC1 do in these assays?
FBPA Giardia inh: -5.1%; RE007 growth inh: 11.8%; FMDV inh: -17.3%; Tb PYK inh: -1.1%; HCMV inh: 161.0; Sm TGR block: 6.1%

Results for Cc1ccc(/C(=C\CN2CCCC2)c2cccc(/C=C/C(=O)O)n2)cc1 ?
Tb PYK inh: 2.6%

Results for O=C(OCC(=O)N1CCCCC1)c1cc2ccccc2cc1O ?
FBPA Giardia inh: -0.8%; RE007 growth inh: -29.8%; FMDV inh: 4.4%; Tb PYK inh: -10.3%; HCMV inh: -8.3; Sm TGR block: -2.8%

How did CC(C)(C)c1nnc(N/N=C/c2ccccc2O)n(N)c1=O do in these assays?
FBPA Giardia inh: -17.7%; RE007 growth inh: -26.9%; FMDV inh: 1.5%; Tb PYK inh: -5.8%; HCMV inh: -101.7*; Sm TGR block: -19.9%

What do the screens show for `COc1ccccc1NC(=O)NCc1cccn1Cc1ccccc1`?
FMDV inh: 9.6%; Tb PYK inh: 1.7%; HCMV inh: -6.0; Sm TGR block: 14.0%

What do the screens show for `C/C(=C\c1ccco1)C1C(C#N)=C(N)OC2=C1C(=O)CC(C)(C)C2` (centres undefined)?
FBPA Giardia inh: -24.4%; RE007 growth inh: 2.3%; FMDV inh: -22.9%; Tb PYK inh: -19.5%; HCMV inh: -4.2; Sm TGR block: 35.5µM*

Results for Cc1cccc(C2Nc3cccc4cccc(c34)N2)c1 ?
FBPA Giardia inh: inconclusive; RE007 growth inh: 2.1%; FMDV inh: 22.7%; Tb PYK inh: -1.4%; HCMV inh: 50.4; Sm TGR block: 20µM*

Results for Cc1cccc[n+]1CC(=O)c1ccc([N+](=O)[O-])cc1 ?
RE007 growth inh: -5.3%; FMDV inh: -6.7%; Tb PYK inh: -2.8%; HCMV inh: -86.8*

What do the screens show for `CCOc1ccc(-c2nnc(SCC(=O)NCCC(C)C)nc2-c2ccc(OCC)c(OC)c2)cc1OC`?
FMDV inh: 26.9%; Tb PYK inh: -11.7%; HCMV inh: -2.7; Sm TGR block: -7.9%

Results for Cc1ccc(-n2ncc(C(=O)Nc3cc(Cl)ccc3Cl)c2C2CCNCC2)cc1 ?
FBPA Giardia inh: -2.9%; RE007 growth inh: -19.8%; FMDV inh: 0.0%; Tb PYK inh: -20.0%; HCMV inh: -87.2*; Sm TGR block: 0.0%

What do the screens show for `Cc1cccc(C)c1NC(=O)CSc1nccn1C`?
FMDV inh: -14.4%; Tb PYK inh: 2.4%; HCMV inh: -2.4; Sm TGR block: -2.1%

What do the screens show for `O=C(NCc1ccc2c(c1)OCO2)Nc1ccc([N+](=O)[O-])cc1`?
FBPA Giardia inh: -3.7%; RE007 growth inh: -4.6%; FMDV inh: 0.8%; Tb PYK inh: 1.9%; HCMV inh: -60.8*; Sm TGR block: -5.0%

Results for O=C(N/N=C/C(Cl)=C/c1ccc([N+](=O)[O-])cc1)C(=O)Nc1ccccc1C(=O)O ?
FBPA Giardia inh: 0.4%; RE007 growth inh: -24.1%; FMDV inh: 44.7%; Tb PYK inh: -11.1%; HCMV inh: -32.1; Sm TGR block: 14.1µM*

How did Cc1[nH]n(-c2ccccc2)c(=O)c1C(c1ccccc1C(=O)O)c1c(C)[nH]n(-c2ccccc2)c1=O do in these assays?
FBPA Giardia inh: -21.0%; RE007 growth inh: 1.3%; FMDV inh: inconclusive; Tb PYK inh: 11.3%; HCMV inh: 20.4; Sm TGR block: -1.2%
